Data on 11 molecules can be found in PubChem BioAssay (NCATS).

Values without a mark were called inactive. Records with an inconclusive call do not appear. Activity calls are given as the source filed them. Unless noted, calls come from the whole dose curve; as a rule, active = well fitted curve in the direction sought with a large enough effect; inconclusive = small, poorly fitted or top-dose-only effect, or another doubt; inactive = no such curve, though single readings can be large; an effect the other way counts as inactive or inconclusive.

For test [1], the target named is 3',5'-cyclic-AMP phosphodiesterase 4B (Homo sapiens) (UniProt Q07343). Kind of test: qHTS Assay for Inhibitors of PDE-IV (AID 607; active = well fitted activation curve with a large enough effect in the main read-out, with a control signal flat, not every such curve was filed as active; note: % of control where 0% means no effect). In outline:
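ACTOne HEK293 cells carry a modified cAMP-gated CNG channel and express endogenous PDE4; plated 1000 cells/well, compounds up to 22.9 uM final. Membrane-potential dye fluorescence (ex 535/em 590) was read; parental cells received 10 uM forskolin + 100 uM RO 20-1724.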

The nature of test [2]: Cell Viability - Mesenchymal (AID 546).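 For activity change, negative = cytotoxicity: 0% = DMSO only and -100% = 100 µM tamoxifen.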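 Note: cells exposed to compound for 40 hours before reading.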 Note: potency is the fitted concentration of half-maximal effect. Conditions: mesenchymal cells viability, qHTS; activity change, negative = cytotoxicity: at 91.7 µM (top of the series). The method in brief: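 In this qHTS cytotoxicity format, glomerulus-derived human mesenchymal kidney cells received compound for 40 hr, then luciferase-based ATP quantitation. Concentration-response data were fitted with the Hill equation.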
(Quantitative high-throughput screening tests each substance at several concentrations.)

Test [3] in a line: Cellular Toxicity (caspase-3) HepG2 (AID 654).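 For caspase-3 activation: cells exposed to compound for 16 hours before reading; 0% = DMSO alone and 100% = caspase signal from 100 µM tamoxifen.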 Note: potency is the fitted concentration of half-maximal effect. In outline: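 Concentration-response AC50 values reflect caspase-3/7 induction in HepG2 cells after 16 hours of compound exposure, quantified by luminescence from liberated aminoluciferin and referenced to 100 uM tamoxifen as full stimulation.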
Test [4] in a line: Cellular Toxicity (caspase-3) Jurkat (AID 655).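 Note: cells exposed to compound for 16 h at 37 °C before reading.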 In outline:
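Luminescent caspase-3/7 readout (aminoluciferin substrate cleavage) in human T-cell leukemia Jurkat cells after 16 hr compound exposure. Concentration-response normalized to DMSO and 100 uM tamoxifen; AC50 by standard Hill equation.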

The nature of test [5]: Cellular Toxicity (caspase-3) HUV-EC-C (AID 656).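 Note: 0% = DMSO basal and 100% = 100 µM tamoxifen.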 The method in brief: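 Luminescent caspase-3/7 activation (aminoluciferin substrate cleavage) in HUV-EC-C cells after 16 hr compound exposure, 37°C. Signal normalized to DMSO basal and 100 uM tamoxifen as 100%; AC50 from concentration-response fitted with the Hill equation.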
A short description of test [6]: Cellular Toxicity (caspase-3) SHSY5Y (AID 657). The method in brief: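 Luminescent caspase-3/7 readout (aminoluciferin release) in SH-SY5Y cells after 16 h compound exposure in complete medium. Activity scaled between DMSO basal and 10 uM staurosporine as 100%; concentration-response fitted to Hill equation for AC50.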
Test [7] can be described thus: Cellular Toxicity (caspase-3) BJ (AID 658).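 Note: 0% = DMSO basal and 100% = 10 µM staurosporine.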 The method in brief:
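Plated BJ cells (1000/well) rested 5 hr, received compound for 16 hr at 37 °C, then Caspase-Glo 3/7 reagent for 1 hr at room temperature before luminescence reading.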

Test [8] in a line: Cellular Toxicity (caspase-3) MRC-5 (AID 659).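 For caspase-3 activation: 0% = DMSO basal and 100% = 10 µM staurosporine.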 Note: potency is the fitted concentration of half-maximal effect. Conditions: Potency: caspase-3 activation. In outline:
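Apoptosis readout in MRC-5 cells: luciferase light generated after caspase 3/7 cleaves a peptide-aminoluciferin substrate, measured post 16 hr compound incubation at 37 °C.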

Test [9] can be described thus: Cellular Toxicity (caspase-3) Mesangial (AID 660).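 Note: combined caspase 3 and 7 activity read by Caspase-Glo luminescence; cells exposed to compound for 16 h before the caspase read.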 In outline: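 AC50 values come from Hill-equation fits of caspase 3/7 activation, measured as Caspase-Glo luminescence in human glomerular mesangial cells exposed to compound for 16 h at 37 °C; 100% set by 100 uM tamoxifen.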
A short description of test [10]: Cellular Toxicity (caspase-3) SK-N-SH (AID 661).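 Note: 0% = DMSO basal and 100% = 10 µM staurosporine.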 In outline: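 Apoptosis readout in SK-N-SH neuroblastoma: Caspase-Glo 3/7 luminescence following 16 hr treatment in complete culture medium. Normalization used DMSO and 10 uM staurosporine controls.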
Test [11] can be described thus: Cellular Toxicity (caspase-3) H-4-II-E (AID 663).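 Note: cells exposed to compound for 16 hr before readout; 0% = DMSO basal and 100% = 100 µM tamoxifen.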 Conditions: Potency: caspase-3 activation. In outline:
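Caspase 3/7 activation measured in H-4-II-E cells in complete culture medium after 16 hr treatment at 37 °C, using luciferase-coupled substrate readout; AC50 values come from Hill-equation fits of normalized concentration-response data.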

A short description of test [12]: Cellular Toxicity (caspase-3) N2a (AID 665).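 Note: compound exposure lasted 16 h at 37 °C before readout.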 Conditions: Potency: caspase-3 activation. The method in brief: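 Concentration-response qHTS: compound-induced caspase-3/7 luminescence in N2a cells (16 h, 37 °C), relative to DMSO and 10 uM staurosporine controls; AC50 obtained using the standard Hill equation.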
Test [13] can be described thus: Cellular Toxicity (caspase-3) NIH 3T3 (AID 666).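 Note: 0% = DMSO basal and 100% = 100 µM tamoxifen stimulation.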 The method in brief:
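Activity: caspase-3/7 induction, NIH 3T3 cells, 16 hr treatment at 37°C, luminescent Caspase-Glo detection; AC50 via Hill equation.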

Test [14] can be described thus: Cellular Toxicity (caspase-3) Renal Proximal Tubule (AID 667).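 Note: cells exposed to compound for 16 hours at 37 °C before detection; 0% = DMSO basal and 100% = 10 µM staurosporine.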 The method in brief: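 Luminescent caspase 3/7 signal from peptide-aminoluciferin cleavage measures apoptosis in freshly isolated rat kidney proximal tubule cells after 16 h compound exposure. Concentration-response data are normalized to DMSO and 10 uM staurosporine, and AC50 values come from Hill equation fits.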

For test [15], the target named is Cytochrome P450 3A4 (Homo sapiens) (UniProt P08684). Nature of the test: qHTS Assay for Inhibitors and Substrates of Cytochrome P450 3A4 (AID 884). Note: % is set by controls: 0 for no effect and ±100 for the full control effect; nearly all actives have a fitted effect of over 50% in size. In outline: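 Luminescent readout of luciferin produced by CYP3A4 (20 nM) dealkylation of Luciferin-PPXE, 25 uM (its KM). NADPH-driven reaction ran 60 min at RT after 10 min compound preincubation; data scaled to 57 uM ketoconazole as 100% inhibition.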
Chain of Cytochrome P450 3A4 (Homo sapiens) (P08684 whole entry, looked up): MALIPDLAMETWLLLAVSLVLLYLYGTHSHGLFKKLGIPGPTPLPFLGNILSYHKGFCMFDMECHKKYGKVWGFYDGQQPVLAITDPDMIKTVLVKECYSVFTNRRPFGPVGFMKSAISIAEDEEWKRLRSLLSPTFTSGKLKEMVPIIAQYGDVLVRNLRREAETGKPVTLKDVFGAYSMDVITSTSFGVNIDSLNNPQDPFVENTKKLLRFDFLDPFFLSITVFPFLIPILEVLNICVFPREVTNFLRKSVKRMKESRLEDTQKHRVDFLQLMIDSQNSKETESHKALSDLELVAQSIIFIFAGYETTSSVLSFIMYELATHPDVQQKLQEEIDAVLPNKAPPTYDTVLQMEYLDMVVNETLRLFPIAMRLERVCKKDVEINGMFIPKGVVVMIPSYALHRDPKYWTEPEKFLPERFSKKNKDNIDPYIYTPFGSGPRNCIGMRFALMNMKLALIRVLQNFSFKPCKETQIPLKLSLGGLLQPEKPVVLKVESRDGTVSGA

Test [16] shares this target. Kind of test: qHTS Assay for Activators of Cytochrome P450 3A4 (AID 885). Note: nearly all actives have a fitted effect of over 65% in size. In outline:
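CYP3A4 activity: Luciferin-PPXE O-dealkylation, 25uM substrate, 200mM KPO4, RT throughout. Read-out is luciferase luminescence; higher values reflect activation.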

Test [17] has as its target Cytochrome P450 2D6 (Homo sapiens) (UniProt P10635). Kind of test: qHTS Assay for Inhibitors and Substrates of Cytochrome P450 2D6 (AID 891). Note: potency is the fitted concentration of half-maximal effect; nearly all actives have a fitted effect of over 60% in size. In outline: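 Luminescent read-out of luciferin formed by 5 nM human CYP2D6 demethylating 30 uM Luciferin-ME EGE (Km level) over 60 min at room temperature after NADPH regeneration addition. Data normalized to full inhibition by 1.43 uM quinidine.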

Chain of 3',5'-cyclic-AMP phosphodiesterase 4B (Homo sapiens) (Q07343 whole entry, looked up): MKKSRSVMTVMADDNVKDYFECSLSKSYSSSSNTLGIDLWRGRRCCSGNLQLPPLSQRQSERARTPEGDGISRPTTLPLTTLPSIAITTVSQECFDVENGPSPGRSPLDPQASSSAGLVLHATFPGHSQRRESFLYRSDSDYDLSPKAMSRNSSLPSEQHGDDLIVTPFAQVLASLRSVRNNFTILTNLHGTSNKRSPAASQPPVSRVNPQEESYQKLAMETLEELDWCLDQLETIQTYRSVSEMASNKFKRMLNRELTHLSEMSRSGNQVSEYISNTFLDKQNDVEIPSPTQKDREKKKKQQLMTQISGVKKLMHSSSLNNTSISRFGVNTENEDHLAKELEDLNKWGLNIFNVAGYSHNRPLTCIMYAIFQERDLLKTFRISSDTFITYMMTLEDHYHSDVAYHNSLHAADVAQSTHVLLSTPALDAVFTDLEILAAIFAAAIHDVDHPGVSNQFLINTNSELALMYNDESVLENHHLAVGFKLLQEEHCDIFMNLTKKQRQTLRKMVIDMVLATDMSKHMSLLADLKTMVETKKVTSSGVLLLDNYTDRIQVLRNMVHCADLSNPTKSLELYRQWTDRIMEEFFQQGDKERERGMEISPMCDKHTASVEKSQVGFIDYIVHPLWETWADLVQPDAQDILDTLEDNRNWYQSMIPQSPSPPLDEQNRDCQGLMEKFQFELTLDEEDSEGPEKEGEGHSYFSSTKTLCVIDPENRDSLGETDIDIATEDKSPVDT
Chain of Cytochrome P450 2D6 (Homo sapiens) (P10635 whole entry, looked up): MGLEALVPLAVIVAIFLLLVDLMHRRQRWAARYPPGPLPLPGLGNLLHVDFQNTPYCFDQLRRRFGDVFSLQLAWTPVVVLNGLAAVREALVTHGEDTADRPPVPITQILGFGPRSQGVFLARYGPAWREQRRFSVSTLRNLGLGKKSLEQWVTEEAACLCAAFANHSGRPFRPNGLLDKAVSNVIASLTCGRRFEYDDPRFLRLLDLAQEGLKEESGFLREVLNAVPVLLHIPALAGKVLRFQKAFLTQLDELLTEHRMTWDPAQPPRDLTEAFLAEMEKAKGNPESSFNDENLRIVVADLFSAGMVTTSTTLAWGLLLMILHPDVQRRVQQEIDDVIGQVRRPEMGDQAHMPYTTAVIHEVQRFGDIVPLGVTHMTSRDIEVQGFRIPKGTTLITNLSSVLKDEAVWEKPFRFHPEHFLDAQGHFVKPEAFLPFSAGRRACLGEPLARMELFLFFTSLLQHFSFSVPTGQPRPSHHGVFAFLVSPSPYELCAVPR

For `CC(C)(Oc1ccc(Cl)cc1)C(=O)O`, in test [1], the molecule was classed as inactive.
In the case of `C[C@H]1[C@H](NC(=O)/C(=N/OC(C)(C)C(=O)O)c2csc(N)n2)C(=O)N1S(=O)(=O)O` (stereo in doubt), the molecule was called inactive in test [1].
Take `CC/C(=C(/CC)c1ccc(O)cc1)c1ccc(O)cc1`: the activity change, negative = cytotoxicity in test [2] was -3%. The Potency result in test [3], in test [4], in test [6], in test [8], in test [10] and in test [11] was “inactive” throughout. In addition, the Potency result in test [12] and in test [13] was “inactive” in each case. Besides, the result in [5], in [7], in test [9] and in test [14] was inactive.
For `CC(C)(C)CC(C)(C)c1ccc(OCCOCC[N+](C)(C)Cc2ccccc2)cc1`, the activity change, negative = cytotoxicity in [2] is -104% (active). The figures for the Potency in test [3] and in test [8] were 50.1 µM (active) and 31.6 µM (active), respectively. Also, the Potency entry in test [6] was “inactive”.
For the molecule `O=c1ccc2ccccc2o1`, the activity change, negative = cytotoxicity in test [2] was 4.05%. For the same molecule, the Potency entry in test [3], in test [4], in test [6], in test [8], in test [10] and in test [11] was “inactive” throughout. Also, the Potency result in [12], in test [13] and in test [15] was “inactive” throughout. Further, the outcome in test [5], in [7], in test [9] and in test [14] was inactive.
Consider `CC(C)N=C(N)/N=C(\N)Nc1ccc(Cl)cc1`, for which the outcome in [1] was inactive.
As for `NC(=NCCCCCCN=C(N)/N=C(\N)Nc1ccc(Cl)cc1)/N=C(\N)Nc1ccc(Cl)cc1`, the figures for the Potency in test [2] and in test [17] were 31.6 µM (active) and 7.94 µM (active), respectively. The outcome in test [1], in test [5], in test [7], in [9] and in test [14] was inactive. For the same molecule, the Potency result in [3], in [4], in test [6], in [8], in [10] and in test [11] was “inactive” in each case. Moreover, the Potency entry in test [12], in test [13] and in [16] was “inactive” throughout.
`Nc1ccc(C(=O)O)cc1`: the activity change, negative = cytotoxicity in [2] is -3.72%. For the same molecule, the Potency result in test [3], in test [4], in test [6], in test [8], in test [10] and in [11] was “inactive” in each case. Further, the Potency result in test [12], in [13] and in test [15] was “inactive” each time. In addition, the molecule was classed as inactive in [5], in test [7], in [9] and in [14].
With `C=CCc1ccc(O)c(OC)c1`, the activity change, negative = cytotoxicity in test [2] is 5.14%. In addition, the Potency entry in test [3], in test [4], in test [6], in [8], in test [10] and in test [11] was “inactive” throughout. Also, the Potency result in test [12] and in [13] was “inactive” in each case. Besides, the call in [5], in test [7], in [9] and in test [14] was inactive.
As to `CCCCCCc1ccc(O)cc1O`, the activity change, negative = cytotoxicity in [2] was -9.3%. Moreover, the Potency result in test [3], in test [4], in test [6], in [8], in [10] and in [11] was “inactive” each time. Also, the Potency entry in [12] and in test [13] was “inactive” each time. Also, the molecule was called inactive in test [5], in [7], in [9] and in test [14].
In the case of `CC(O)C(=O)O` (centres undefined), the activity change, negative = cytotoxicity in test [2] is -3.83%. The Potency entry in [3], in test [4], in [6], in test [8], in [10] and in test [11] was “inactive” throughout. Moreover, the Potency entry in test [12], in test [13] and in test [15] was “inactive” each time. The result in test [5], in [7], in test [9] and in [14] was inactive.
